Activity calls are given as the source filed them.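 Rule for the calls, unless noted: active = visual image review flags a hit and inhibition of aggregation exceeds 20%; inconclusive = visual hit but inhibition at or below 20%; inactive = no hit on visual image review.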

Assay [1] can be described thus: inhibitors of TNFa-induced NFkB p65 translocation, primary screen, imaging, HUVEC, MLSMR starter and 10KST1 sets (AID 438;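 active = inhibition above 20% together with a positive visual image hit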;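 note: compound added about 3h40 before a 20 min TNFalpha stimulation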;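 for inhibition: signal is the nuclear over cytoplasmic p65 intensity ratio per well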). The note with it: HUVEC TNFa-induced p65 nuclear translocation; cell count: measured here: nuclei count (cytotoxicity indicator), at 2.08 µM; inhibition: at 2 µM, stronger effect = higher value, 0% TNFa-plus-vehicle, 100% no-TNFa wells.
A short description of assay [2]: inhibitors of mutant huntingtin aggregation, primary screen, imaging, exon1htt(103Q)mCFP cells, high-content imaging (AID 483).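 For nuclei count: percent of the per-plate median nuclei count of sample wells.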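 Note: compound exposure lasted 3 days before fixation.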 Conditions: exon1htt(103Q)mCFP cell line, aggregate imaging, at 2 µM; inhibition of aggregation: stronger effect = higher value; nuclei count: measured here: cell count, toxicity.
The nature of assay [3]: inhibitors of E-selectin induction by TNFa, primary screen, imaging, HUVEC, immunofluorescence, MLSMR starter and 10KST1 sets (AID 487;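 active = visually confirmed hit in the image check and inhibition above 20%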;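 for inhibition: signal is fraction of cell area covered by stained E-selectin grains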;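 for nuclei count: 100% = median nuclei count of all wells on the same plate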). The note with it: HUVEC TNFalpha-induced E-selectin immunofluorescence imaging, at 2 µM; inhibition: stronger effect = higher value; nuclei count: measured here: cell number, toxicity.
Assay [4] addresses Voltage-gated potassium channel subunit beta-2 (Rattus norvegicus) (UniProt P62483). Briefly: KvBeta enzyme negative modulators, primary screen, biochemical, NADPH fluorescence (AID 622;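 active = fluorescence slope higher than the sample average by over 3 SD, cut at about -0.22 in these data, passing the limit was not always enough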;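 note: slope of raw intensity against log time taken from 70 to 1610 s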). Conditions: recombinant KvBeta, 4-cyanobenzaldehyde reduction, at 10 µM, stronger effect = higher value.
Assay [5] shares this target. The experiment in a line: KvBeta positive modulators, primary screen, biochemical, NADPH fluorescence (AID 623;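 active = NADPH fluorescence slope more negative than the mean of all samples by about 3 SD, 99.7% confidence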;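 note: fluorescence intensity change per second fitted from 20 to 320 s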). The note with it: Recombinant KvBeta, NADPH fluorescence decrease slope, 10 min; at 10 µM; stronger effect = lower value.
Assay [6] addresses Alpha-2C adrenergic receptor (Homo sapiens) (UniProt P18825). The experiment in a line: modulators of alpha2C/GIRK thallium flux, primary screen, cell-based, HEK293 alpha2C/GIRK1/2 (AID 624;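 active = fluorescence slope after compound addition differing from the mean of all screened samples at 99.7% confidence, in either direction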;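 note: slope of fluorescence ratio to pre-addition baseline per second over 15 to 24 s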). Conditions: thallium flux BTC fluorescence, at 10 µM, actives lie on both sides.
The nature of assay [7]: inhibitors of Sendai virus-induced IRF3 signaling, primary screen, TLR/RLR signaling modifier project, cell-based, Sendai virus stimulus, luciferase, 10K MLSCN set (AID 602276;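 active = inhibition at or above 50% at 10 µM; inactive = inhibition below 50%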;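 note: firefly luciferase from ISG56 promoter only with Renilla not read in this screen; 0% = Sendai virus plus DMSO and 100% = medium plus DMSO without virus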). Conditions: HEK293 RL24 IRF3 luciferase reporter, at 10 µM, stronger effect = higher value. A general note: In a reporter assay the amount or activity of a reporter protein is the signal.
The nature of assay [8]: inhibitors of poly I:C-induced TLR3 signaling, primary screen, cell-based, poly I:C stimulus, luciferase, 10K MLSCN set (AID 602277;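 active = inhibition of the reporter signal at or above 50%; inactive = inhibition below 50%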). Conditions: HEK293-TLR3 RL24 IRF3 luciferase reporter, at 10 µM, stronger effect = higher value.

Alpha-2C adrenergic receptor (Homo sapiens), sequence (P18825 whole entry, looked up): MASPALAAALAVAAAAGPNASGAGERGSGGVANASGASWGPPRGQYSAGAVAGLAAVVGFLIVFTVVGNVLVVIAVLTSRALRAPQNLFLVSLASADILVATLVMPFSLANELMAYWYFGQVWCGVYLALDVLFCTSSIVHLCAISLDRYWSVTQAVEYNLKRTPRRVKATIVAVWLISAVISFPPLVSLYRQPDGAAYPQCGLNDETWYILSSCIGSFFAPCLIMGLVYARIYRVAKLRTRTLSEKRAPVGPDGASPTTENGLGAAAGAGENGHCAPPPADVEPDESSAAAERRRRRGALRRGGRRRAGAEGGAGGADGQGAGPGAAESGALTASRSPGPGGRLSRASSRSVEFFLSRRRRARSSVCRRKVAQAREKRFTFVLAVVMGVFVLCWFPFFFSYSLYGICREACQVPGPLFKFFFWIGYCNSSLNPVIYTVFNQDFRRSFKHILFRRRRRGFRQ
Voltage-gated potassium channel subunit beta-2 (Rattus norvegicus), sequence (P62483 whole entry, looked up): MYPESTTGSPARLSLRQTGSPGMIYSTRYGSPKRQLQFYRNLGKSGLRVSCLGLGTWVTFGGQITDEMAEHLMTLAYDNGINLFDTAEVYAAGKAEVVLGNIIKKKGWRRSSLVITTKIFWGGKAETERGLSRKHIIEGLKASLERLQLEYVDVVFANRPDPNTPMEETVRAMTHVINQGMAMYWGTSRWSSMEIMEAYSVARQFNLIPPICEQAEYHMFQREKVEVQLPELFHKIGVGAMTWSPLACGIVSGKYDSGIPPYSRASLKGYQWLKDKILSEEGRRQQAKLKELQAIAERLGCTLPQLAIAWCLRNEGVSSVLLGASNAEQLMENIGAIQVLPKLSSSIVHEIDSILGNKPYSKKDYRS

As a reminder, the inhibition is the relative decrease from the control value, in per cent. Regarding `CN(CC(=O)Nc1sccc1C#N)C1CCCCC1`, the cell count in assay [1] was 723. Moreover, the inhibition was -7.3% (inactive) in assay [1], -27.2% (inactive) in assay [3], -14.2% (inactive) in assay [7] and 99.3% (active) in assay [8]. For the same compound, the inhibition of aggregation in assay [2] was -178% (inactive). Further, the nuclei count in assay [2] was 7.1%; in assay [3], 125%. Also, the fluorescence slope in assay [4] was -0.42 (inactive). In assay [5], the NADPH fluorescence slope was -1.4e-05 (inactive). The slope in assay [6] was 0.00552 (inactive).
Turning to `CCC12CN3CC(CC)(CN(C1)C3c1ccc(OC(C)C)cc1)C2=O` (centres undefined), the cell count in assay [1] came out at 692. The inhibition in assay [1] is 12.1% (inactive); in assay [3] it was -15.2% (inactive); in assay [7], 8.78% (inactive); in assay [8], 15.9% (inactive). Moreover, the inhibition of aggregation in assay [2] was 10.5% (inactive). Also, the nuclei count was found to be 93.2% in assay [2] and 94.3% in assay [3]. In addition, the fluorescence slope in assay [4] is -0.528 (inactive). Moreover, the NADPH fluorescence slope in assay [5] is -0.000143 (inactive). In addition, in assay [6], the slope is 0.0058 (inactive).
For `Cc1cc(=O)oc(C)c1C(=O)O`, the cell count in assay [1] is 560. Also, the inhibition is -13.1% (inactive) in assay [1], -3.9% (inactive) in assay [3], 9.47% (inactive) in assay [7] and 25.5% (inactive) in assay [8]. In assay [2], the inhibition of aggregation was 20.6% (inactive). Besides, the nuclei count stood at 88.5% in assay [2] and 114% in assay [3]. Also, the fluorescence slope in assay [4] is -0.451 (inactive). For the same compound, in assay [5], the NADPH fluorescence slope was -0.000139 (inactive). For the same compound, the slope in assay [6] was 0.00558 (inactive).
For `CCN1CCN(C(=O)c2cc3c(=O)n(C)c4ccccc4c3n2C)CC1`, the cell count in assay [1] was found to be 601. Also, the inhibition was 20.7% (inactive) in assay [1], -89.4% (inactive) in assay [3], 2.73% (inactive) in assay [7] and 32.2% (inactive) in assay [8]. For the same compound, in assay [2], the inhibition of aggregation is -10.2% (inactive). Besides, the nuclei count came out at 102% in assay [2] and 126% in assay [3]. The fluorescence slope in assay [4] was -0.583 (inactive). In addition, the NADPH fluorescence slope in assay [5] was -1.9e-05 (inactive). The slope in assay [6] is 0.00682 (inactive).
`CCN(CC(=O)O)S(=O)(=O)c1cc(Cl)ccc1Cl`: the cell count in assay [1] turned out to be 353. Moreover, the inhibition in assay [1] is 5.6% (inactive); in assay [3], -33.4% (inactive); in assay [7], -0.0466% (inactive); in assay [8], -0.284% (inactive). Also, the inhibition of aggregation in assay [2] was 10.8% (inactive). The nuclei count in assay [2] is 97.3%; in assay [3], 75.2%. Moreover, the fluorescence slope in assay [4] is -0.416 (inactive). The NADPH fluorescence slope in assay [5] was -2.7e-05 (inactive). Also, the slope in assay [6] is 0.00473 (inactive).
Turning to `Fc1cccc(Nc2ncnc3c2cnn3-c2ccccc2)c1`, in assay [1], the cell count was 644. Besides, the inhibition was -3.3% (inactive) in assay [1], -51.7% (inactive) in assay [3], -54.2% (inactive) in assay [7] and -148% (inactive) in assay [8]. Also, in assay [2], the inhibition of aggregation was 0.4% (inactive). Further, the nuclei count in assay [2] came out at 109%; in assay [3], 127%. In addition, the fluorescence slope in assay [4] is -0.57 (inactive). Further, the NADPH fluorescence slope in assay [5] was 4.4e-06 (inactive). Further, in assay [6], the slope was 0.00538 (inactive).
For the compound `CC(=O)c1ccc(NC(=O)CCc2c(C)nc3ncnn3c2C)cc1`, in assay [1], the cell count stood at 363. In addition, the inhibition is 0% (inactive) in assay [1], -31.1% (inactive) in assay [3], -9.29% (inactive) in assay [7] and -11.6% (inactive) in assay [8]. For the same compound, the inhibition of aggregation in assay [2] is 11.4% (inactive). For the same compound, the nuclei count in assay [2] is 103%; in assay [3], 113%. Also, the fluorescence slope in assay [4] was -0.498 (inactive). Further, in assay [5], the NADPH fluorescence slope was -2.9e-05 (inactive). The slope in assay [6] was 0.00573 (inactive).
As to `CC1CCCC(N2CCN(C(=O)c3ccc(F)cc3)CC2)C1` (centres undefined), the cell count in assay [1] turned out to be 625. The inhibition in assay [1] was -1.3% (inactive); in assay [3], -53.4% (inactive); in assay [7], 2.84% (inactive); in assay [8], 43.9% (inactive). In assay [2], the inhibition of aggregation is -15.5% (inactive). Further, the nuclei count is 106% in assay [2] and 114% in assay [3]. Further, the fluorescence slope in assay [4] is -0.581 (inactive). Besides, the NADPH fluorescence slope in assay [5] is -4.9e-05 (inactive). For the same compound, the slope in assay [6] is 0.00721 (inactive).
`COc1cc(C(Nc2ccc3c(c2)OCO3)C(=O)NC2CCCCC2)cc(OC)c1OC` (centres undefined): the cell count in assay [1] turned out to be 835. The inhibition in assay [1] was -10.7% (inactive); in assay [3], -35.2% (inactive); in assay [7], 14.6% (inactive); in assay [8], 28.3% (inactive). The inhibition of aggregation in assay [2] was 12.3% (inactive). The nuclei count worked out at 88.5% in assay [2] and 121% in assay [3]. In assay [4], the fluorescence slope was -0.63 (inactive). The NADPH fluorescence slope in assay [5] was -3e-05 (inactive). Further, the slope in assay [6] was 0.00532 (inactive).
For the compound `CC1=C(C(=O)OC(C)C)C(c2cccc(F)c2)n2ncnc2N1` (centres undefined), the cell count in assay [1] was 752. Also, the inhibition was 0% (inactive) in assay [1], -76.3% (inactive) in assay [3], -7.13% (inactive) in assay [7] and 22.1% (inactive) in assay [8]. Also, in assay [2], the inhibition of aggregation is 19% (inactive). The nuclei count in assay [2] came out at 95.5%; in assay [3], 114%. The fluorescence slope in assay [4] is -0.6 (inactive). In addition, the NADPH fluorescence slope in assay [5] was 1.6e-05 (inactive). In assay [6], the slope was 0.00586 (inactive).
Regarding `CCOC(=O)CCNC(=O)Nc1ccc2nc(C)n(Cc3ccccc3Cl)c(=O)c2c1`, the cell count in assay [1] was 623. Besides, the inhibition in assay [1] was 1.4% (inactive); in assay [3], -33.8% (inactive); in assay [7], 1.46% (inactive); in assay [8], -9.46% (inactive). In assay [2], the inhibition of aggregation was -9.2% (inactive). Besides, the nuclei count in assay [2] turned out to be 89.5%; in assay [3] it was 104%. In addition, the fluorescence slope in assay [4] is -0.366 (inactive). Further, in assay [5], the NADPH fluorescence slope is 1.6e-05 (inactive). Also, the slope in assay [6] is 0.00472 (inactive).
`COc1ccc(-n2c(N)c(C(=O)NCc3ccco3)c3nc4ccccc4nc32)c(OC)c1`: the cell count in assay [1] amounted to 737. For the same compound, the inhibition in assay [1] is -6% (inactive); in assay [3], 27.3% (inactive); in assay [7] it was 6.27% (inactive); in assay [8] it was 7.88% (inactive). The inhibition of aggregation in assay [2] was -0.1% (inactive). The nuclei count in assay [2] is 97.9%; in assay [3] it was 102%. Moreover, the fluorescence slope in assay [4] was -0.246 (inactive). Besides, in assay [5], the NADPH fluorescence slope is -4.5e-06 (inactive). Moreover, in assay [6], the slope was 0.00521 (inactive).
Regarding `O=C1CC(c2ccsc2)c2cc3c(cc2N1)OCCO3` (centres undefined), the cell count in assay [1] was found to be 623. In addition, the inhibition in assay [1] was 0% (inactive); in assay [3] it was -78.5% (inactive); in assay [7], 1.12% (inactive); in assay [8], 21.1% (inactive). Also, the inhibition of aggregation in assay [2] was -4.2% (inactive). Moreover, the nuclei count turned out to be 87.6% in assay [2] and 129% in assay [3]. The fluorescence slope in assay [4] is -0.556 (inactive). Besides, the NADPH fluorescence slope in assay [5] was -2.5e-05 (inactive). The slope in assay [6] was 0.0063 (inactive).
`COc1ccc(N(CC(=O)Nc2ccc3c(c2)OCCO3)S(=O)(=O)c2cccnc2)cc1`: the cell count in assay [1] worked out at 515. Also, the inhibition in assay [1] was -3.3% (inactive); in assay [3], -36.8% (inactive); in assay [7] it was -5.76% (inactive); in assay [8] it was 17.1% (inactive). In assay [2], the inhibition of aggregation is 13.1% (inactive). Further, the values for the nuclei count in assay [2] and in assay [3] were 117% and 122%, respectively. The fluorescence slope in assay [4] was -0.608 (inactive). Besides, the NADPH fluorescence slope in assay [5] was -7e-05 (inactive). Further, the slope in assay [6] was 0.00783 (inactive).

(Values after PubChem BioAssay.)
